In PubChem BioAssay:
Calls of active or inactive are those of the source.

What was measured:
[1] = compounds binding Alexa647 anti-His antibody – biochemical, small-molecule microarray, 635 nm fluorescence, artefact control for SMM control protein annotation, primary screen (AID 1128); conditions: higher = more signal;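 also: score merges feature fluorescence with signal-to-noise for each printed compound spot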
[2] = tested on: Human papillomavirus type 1a E7 protein (residues 1-88); test: HPV1a E7 small-molecule binders, primary screen, biochemical, small-molecule microarray, residues 1-88, 635 nm (AID 1129); conditions: small-molecule microarray binding, fluorescence 635 nm; higher = more signal
[3] = target: Focal adhesion kinase 1 (Homo sapiens) (UniProt Q05397); test: PTK2 protein binding on printed compound slides – biochemical, small-molecule microarray, 635/667 nm fluorescence, BSA, DTT, primary screen (AID 1130); conditions: 635 nm fluorescence, higher = more signal;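 also: composite of spot emission at 667 nm and signal to noise over triplicate slides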
[4] = tested on: Fibrinogen (Alexa647-labelled); test: Alexa647-fibrinogen binding to printed small molecules – biochemical, small-molecule microarray, 635/667 nm fluorescence, artefact control for SMM control-protein annotation, profiling panel (AID 1131); conditions: fibrinogen-A647 binding fluorescence, higher = more signal;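 also: z-score merges 667 nm fluorescence with per-spot signal-to-noise over triplicate slides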
[5] = target: Follistatin (Homo sapiens) (UniProt P19883); test: FST protein binding to printed compounds – biochemical, small-molecule microarray, 635/667 nm fluorescence, primary screen (AID 1132); conditions: 635 nm fluorescence, higher = more signal
[6] = target: Fibroblast growth factor 2 (Homo sapiens) (UniProt P09038); test: basic fibroblast growth factor binding to printed compounds – biochemical, small-molecule microarray, 635/667 nm fluorescence, primary screen (AID 1133); conditions: FGF2, fluorescence 635/667, higher = more signal
[7] = JC-1 mitochondrial potential readout, lung cancer cells – cell-based, A549, JC-1 fluorescence, basal, 24 h, 100 nL, profiling panel (AID 1138); conditions: higher = more signal;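 also: A549 lung adenocarcinoma cells under basal conditions with no added stimulus; test concentration not given here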
Lefty1 = Lefty1 protein binding to printed compounds – biochemical, small-molecule microarray, 635/667 nm fluorescence, primary screen (AID 1139); conditions: fluorescence 635/667, higher = more signal
[8] = tested on: wheat germ agglutinin (Triticum aestivum), Alexa647-labelled; test: Alexa647-WGA lectin binding to printed small molecules – biochemical, small-molecule microarray, 635/667 nm fluorescence, artefact control for SMM control-protein annotation, profiling panel (AID 1140); conditions: WGA-A647 binding, 635 nm fluorescence, higher = more signal;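 also: score merges 667 nm feature emission with signal to noise over triplicate slides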
[9] = target: Luciferin 4-monooxygenase (Photinus pyralis) (UniProt P08659); test: inhibition of purified Photinus pyralis luciferase – biochemical, luminescence, purified enzyme, 2006 set, primary screen (AID 1141); conditions: purified firefly luciferase, SteadyGlo luminescence, 30 min; higher = more signal, called active from +8 up or from −8 down;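 also: cell-free assay with purified firefly luciferase at 100 ng per well in PBS; test concentration not given here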
Chain of Luciferin 4-monooxygenase (Photinus pyralis) (P08659 whole entry, looked up): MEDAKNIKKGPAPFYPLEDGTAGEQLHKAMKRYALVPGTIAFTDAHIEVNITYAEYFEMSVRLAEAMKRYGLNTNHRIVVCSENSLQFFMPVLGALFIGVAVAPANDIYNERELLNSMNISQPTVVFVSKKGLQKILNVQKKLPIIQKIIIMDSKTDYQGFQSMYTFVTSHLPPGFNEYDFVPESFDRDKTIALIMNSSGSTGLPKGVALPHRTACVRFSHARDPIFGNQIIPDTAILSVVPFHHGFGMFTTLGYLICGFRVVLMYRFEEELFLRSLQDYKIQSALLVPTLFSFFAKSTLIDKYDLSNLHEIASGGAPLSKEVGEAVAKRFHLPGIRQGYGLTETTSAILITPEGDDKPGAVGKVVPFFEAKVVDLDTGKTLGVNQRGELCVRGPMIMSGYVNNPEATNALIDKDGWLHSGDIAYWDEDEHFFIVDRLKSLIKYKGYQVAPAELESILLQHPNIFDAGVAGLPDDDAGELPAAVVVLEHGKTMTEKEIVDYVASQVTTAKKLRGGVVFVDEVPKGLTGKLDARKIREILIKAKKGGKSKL

Chain of Follistatin (Homo sapiens) (P19883 whole entry, looked up): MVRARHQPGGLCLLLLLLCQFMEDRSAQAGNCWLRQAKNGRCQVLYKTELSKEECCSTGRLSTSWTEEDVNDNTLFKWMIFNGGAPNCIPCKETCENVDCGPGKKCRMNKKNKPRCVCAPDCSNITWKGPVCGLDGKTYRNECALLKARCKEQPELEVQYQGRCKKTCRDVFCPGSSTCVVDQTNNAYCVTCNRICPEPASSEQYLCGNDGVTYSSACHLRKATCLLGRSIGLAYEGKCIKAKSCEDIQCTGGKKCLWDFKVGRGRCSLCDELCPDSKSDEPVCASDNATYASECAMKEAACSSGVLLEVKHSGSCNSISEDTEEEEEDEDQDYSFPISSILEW
Chain of Fibroblast growth factor 2 (Homo sapiens) (P09038 whole entry, looked up): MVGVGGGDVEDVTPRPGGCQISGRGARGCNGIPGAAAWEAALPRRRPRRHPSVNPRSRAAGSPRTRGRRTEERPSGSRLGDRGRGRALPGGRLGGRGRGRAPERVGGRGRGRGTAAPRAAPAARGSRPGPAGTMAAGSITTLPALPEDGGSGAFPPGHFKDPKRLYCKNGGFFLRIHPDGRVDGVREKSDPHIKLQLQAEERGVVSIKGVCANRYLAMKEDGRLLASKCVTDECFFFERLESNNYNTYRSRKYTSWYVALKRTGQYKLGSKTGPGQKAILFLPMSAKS
Chain of Focal adhesion kinase 1 (Homo sapiens) (Q05397 whole entry, looked up): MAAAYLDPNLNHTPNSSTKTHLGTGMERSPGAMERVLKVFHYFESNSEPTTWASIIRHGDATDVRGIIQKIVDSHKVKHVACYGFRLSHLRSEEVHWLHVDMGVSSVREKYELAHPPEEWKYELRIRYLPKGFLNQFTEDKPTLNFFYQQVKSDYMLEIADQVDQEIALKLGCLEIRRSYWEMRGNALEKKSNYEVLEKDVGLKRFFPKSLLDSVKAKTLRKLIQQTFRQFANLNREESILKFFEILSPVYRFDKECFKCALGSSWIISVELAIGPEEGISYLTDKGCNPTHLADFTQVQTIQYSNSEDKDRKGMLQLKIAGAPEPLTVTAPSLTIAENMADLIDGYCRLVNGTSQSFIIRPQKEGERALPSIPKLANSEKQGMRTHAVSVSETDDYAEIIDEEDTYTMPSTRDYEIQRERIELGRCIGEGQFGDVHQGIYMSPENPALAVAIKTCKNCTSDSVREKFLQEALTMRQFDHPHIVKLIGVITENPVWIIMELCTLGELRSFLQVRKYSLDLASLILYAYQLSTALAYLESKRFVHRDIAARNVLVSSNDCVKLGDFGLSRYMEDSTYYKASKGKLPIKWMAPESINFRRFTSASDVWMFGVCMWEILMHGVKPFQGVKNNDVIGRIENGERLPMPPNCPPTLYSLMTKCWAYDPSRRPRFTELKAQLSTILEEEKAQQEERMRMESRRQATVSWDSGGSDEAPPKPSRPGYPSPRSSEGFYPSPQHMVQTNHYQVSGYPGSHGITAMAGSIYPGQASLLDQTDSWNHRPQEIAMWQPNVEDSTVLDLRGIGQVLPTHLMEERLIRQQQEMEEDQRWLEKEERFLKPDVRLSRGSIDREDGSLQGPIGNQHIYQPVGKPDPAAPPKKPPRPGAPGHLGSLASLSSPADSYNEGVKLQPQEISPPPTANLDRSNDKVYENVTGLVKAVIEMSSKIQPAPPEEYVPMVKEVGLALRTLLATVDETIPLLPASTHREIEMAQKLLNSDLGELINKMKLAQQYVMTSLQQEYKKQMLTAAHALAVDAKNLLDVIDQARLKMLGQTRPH

SMILES | composite z-score [1] | composite z-score [2] | composite z-score [3] | composite z-score [4] | composite z-score [5] | composite z-score [6] | z-score [7] | composite z-score (Lefty1) | composite z-score [8] | z-score [9]
[N-]=[N+]=NCc1ccccc1C[C@]1(C(=O)NCCN2CCOCC2)N=C(c2ccc(OCCCO)cc2)O[C@H]1c1ccccc1N=[N+]=[N-] | 0.853 | 1.25 | 0.669 | 0.989 | 0.714 | 0.0056 | 1.29 | -0.209 | 0.976 | -7.78 (inactive)
C=C[C@H](C)[C@@H](O)c1ccc(O)c2ccccc12 | 1.25 | -0.655 | -0.432 | -0.407 | 1.05 | 0.944 | -0.401 | 0.246 | 0.545 | -0.322 (inactive)
CC(C)C(O)C1C=CC2C(=O)N(c3ccccc3)C(=O)C2N1Nc1ccc(C#N)cc1 (stereo not given) | 1.68 | 1.14 | 0.0162 | 1.01 | 0.97 | 0.598 | 0.192 | -0.265 | 1.12 | -0.555 (inactive)
CN(C)C(=O)[C@@]1(CCC(=O)OC(C)(C)C)N=C(c2ccc(OCCCO)cc2)O[C@H]1c1ccccc1 | 3.44 | 1.11 | 0.384 | 0.65 | 0.381 | -0.309 | -0.457 | -0.943 | 0.798 | -0.874 (inactive)
COCCOC(=O)N1C(=O)[C@@]2(c3cc(C#Cc4ccc(OC)cc4)ccc31)[C@H](C(=O)N1CCN(c3ncccn3)CC1)[C@H]1C(=O)O[C@H](c3ccccc3)[C@H](c3ccccc3)N1[C@@H]2c1ccc(O)cc1 | 0.136 | 0.64 | 1.2 | -0.126 | 0.755 | 0.633 | -0.334 | 0.331 | 0.428 | -0.938 (inactive)
COC(=O)[C@@]1(Cc2ccc(F)cc2)[C@H]2c3cc(C(=O)N4CCCC4)n(Cc4cccc5ccccc45)c3C[C@H]2CN1C(=O)c1ccccc1 | 1.98 | 1.28 | 2.08 | 0.83 | 0.0834 | -0.426 | 0.917 | -0.0668 | 1.06 | 0.943 (inactive)
CCOC(=O)C1=C[C@@H](C(C)C)N(S(=O)(=O)c2ccc(C)cc2)[C@H]1c1ccc(C(C)C)cc1 | 0.408 | 1.15 | 1.54 | 0.915 | 1.23 | -0.067 | 2.96 | 0.752 | 0.734 | 2.41 (inactive)
CN1C=C(C(=O)OCCS(C)(=O)=O)C(C(=O)OCCS(C)(=O)=O)=CC(CCCO)=CC1C1CC1 (stereo not given) | 0.464 | -0.202 | 0.686 | 0.901 | 0.186 | -0.275 | 0.664 | 0.889 | 0.288 | -0.0115 (inactive)
CC(C)C(=C=CC[C@H](O)c1ccccc1OCCO)C[C@H](O)c1ccccn1 | 1.93 | 0.958 | 0.344 | 0.207 | 0.476 | 0.857 | 0.453 | 0.649 | 1.33 | -0.88 (inactive)
COCC1=C2[C@@H](CCc3ccccc3)OB(O)C[C@@H]2[C@@H]2C(=O)N(Cc3ccccc3)C(=O)[C@@H]2C1 | -0.0926 | -0.147 | -0.138 | 1 | 0.193 | -0.0119 | 0.092 | 0.261 | 0.397 | -0.683 (inactive)
COC(=O)C[C@@H]1C[C@H](C)[C@]2(O1)C(=O)N(Cc1ccccc1)c1ccc(NC(C)=O)cc12 | 0.716 | 0.453 | -0.183 | 0.458 | 0.431 | 0.471 | -1.05 | 0.488 | -0.259 | 0.0257 (inactive)
CCCCCN1CC=CC23O[C@@H]4/C=C\CCC(C)OC(=O)C4[C@H]2C(=O)N(CCCCCO)[C@@H]3C1=O (stereo not given in full) | -0.0232 | -0.413 | -0.0791 | -1.46 | -0.35 | 0.517 | -0.108 | 0.184 | 0.233 | -2.73 (inactive)
CCCN1C(=O)[C@@]2(CCC(=O)OC(C)(C)C)N=C(c3ccc(OCCCO)cc3)O[C@H]2c2ccccc21 | 2.6 | 0.999 | 0.677 | 0.274 | 1.4 | 1.53 | 1.13 | 0.691 | 0.133 | -2.45 (inactive)
CCN(CC)c1ccc(N2CC=CC34O[C@@H]5/C=C\CCCOC(=O)C5[C@H]3C(=O)N(C(CO)C(C)C)[C@@H]4C2=O)cc1 (stereo not given in full) | 1.02 | -1.04 | 0.409 | -1.1 | -0.45 | -0.593 | 0.8 | -0.217 | -0.615 | -0.557 (inactive)
C=CC[C@@]1(C(=O)O)N=C(c2ccc(OCCCO)cc2)O[C@@H]1c1ccccc1N=[N+]=[N-] | 1.06 | 0.811 | 0.235 | 0.987 | 1.1 | -0.168 | 0.117 | -0.504 | 1.36 | -12.9 (active)
COCCOC(=O)N1C(=O)[C@@]2(c3cc(C#CCNC(N)=O)ccc31)[C@H](c1ccc(OCCO)cc1)N1[C@H](c3ccccc3)[C@H](c3ccccc3)OC(=O)[C@H]1[C@@H]2C(=O)N1CCc2cc(OC)c(OC)cc2C1 | 0.276 | 0.665 | 0.145 | 0.531 | 1.38 | 1.2 | -1.41 | 0.658 | 0.848 | -0.702 (inactive)

SMILES | composite z-score [1] | composite z-score [2] | composite z-score [3] | composite z-score [4] | composite z-score [5] | composite z-score [6] | z-score [7] | composite z-score (Lefty1) | composite z-score [8] | z-score [9]
CCOC(=O)C[C@H]1[C@H](OC(=O)c2ccccc2-c2ccccc2)[C@@H](NC(=O)c2ccc3ccccc3c2)c2cc(OCCCO)ccc2N1C(=O)c1ccc2ccccc2n1 | 0.0868 | 0.635 | -0.0301 | 0.0467 | 0.874 | 0.306 | 0.988 | 0.543 | 0.119 | 0.667 (inactive)
CCOC(=O)C1=CC[C@@H](c2ccccc2Cl)N(S(=O)(=O)c2ccc(C)cc2)C1 | 1.15 | 1.18 | 1.29 | 0.838 | 0.37 | 0.163 | 2.73 | -0.612 | 0.91 | 0.614 (inactive)
Cc1ccc(S[C@]2(C(=O)NCCN3CCOCC3)CC(=O)N(Cc3cc(C(F)(F)F)cc(C(F)(F)F)c3)[C@@H]2c2ccc(CO)cc2I)cc1 | -1.02 | -0.27 | 0.414 | -0.46 | 0.016 | -1.13 | 0.164 | -0.304 | 0.0101 | 1.31 (inactive)
CCCNC(=O)[C@@H]1c2ccccc2C(=O)N(Cc2ccccc2)[C@H]1c1ccc(CO)cc1 | 1.88 | -0.081 | -0.255 | 0.213 | 0.122 | -0.193 | -0.109 | -0.82 | 0.935 | -0.322 (inactive)
COc1ccc(CCNC(=O)[C@@]2(c3ccc([N+](=O)[O-])cc3)CC(=O)N(CC34CC5CC(CC(C5)C3)C4)[C@@H]2c2ccc(CO)cc2)cc1 | 1.59 | 1.17 | 0.397 | 0.347 | 1.41 | 1.21 | -0.483 | 0.981 | -0.037 | 0.41 (inactive)
COCCCNC(=O)[C@@]1(c2ccc([N+](=O)[O-])cc2)CC(=O)N(CC23CC4CC(CC(C4)C2)C3)[C@@H]1c1ccc(CO)cc1 | 0.344 | 1.18 | 0.745 | 0.799 | 1.27 | 1.62 | 0.846 | 0.983 | 0.203 | 0.183 (inactive)
CCCCC=C[C@@H](NC(=O)c1cccs1)c1ccccc1 | 0.813 | 0.837 | 0.351 | 0.983 | -0.145 | 0.067 | 0.679 | -0.389 | 1.13 | 0.969 (inactive)
CCCCC(O)C1C=CC2C(=O)N(C3CCCCC3)C(=O)C2N1Nc1ccc(OC)cc1 (stereo not given) | 0.17 | 1.2 | 0.601 | 0.733 | 1.19 | -0.0692 | 0.191 | 0.496 | 1.14 | 1.06 (inactive)
COCCOC(=O)N1C(=O)[C@@]2(c3cc(C#CCNC(N)=O)ccc31)[C@H](c1ccccc1OCCO)N1[C@H](c3ccccc3)[C@H](c3ccccc3)OC(=O)[C@H]1[C@@H]2C(N)=O | 0.208 | 1.15 | 0.189 | 0.963 | 1.25 | 0.917 | -1.24 | 0.782 | 0.305 | -0.868 (inactive)
CC1CC/C=C\[C@H]2OC34C=CCN(Cc5ccccc5)C(=O)[C@H]3N(CCCCCO)C(=O)[C@@H]4C2C(=O)O1 (stereo not given in full) | 0.15 | -0.825 | 1.19 | -0.985 | -0.599 | -0.754 | 1.37 | -0.812 | -0.494 | -0.763 (inactive)
O=C1OCC=C[C@H]2OC34C=CCN(c5ccc(Cl)cc5)C(=O)[C@H]3N(CCCCCCO)C(=O)[C@@H]4[C@@H]12 (stereo not given in full) | 1.41 | -0.777 | -0.209 | -2.01 | -1.57 | -0.705 | 1.82 | -1.09 | -0.892 | -0.71 (inactive)
COCCOC(=O)N1C(=O)[C@@]2(c3cc(C#CCC(C(=O)OC)C(=O)OC)ccc31)[C@H](C(=O)N1CCCCCCC1)[C@H]1C(=O)O[C@H](c3ccccc3)[C@H](c3ccccc3)N1[C@@H]2c1ccc(OCCO)cc1 | 0.887 | 1.25 | 1.97 | 0.965 | 1.49 | 1.62 | -1.49 | 1.65 | 1.6 | -0.0546 (inactive)
O=C1C2C=CC(C(O)c3ccc(-c4ccccc4)s3)N(n3cnnc3)C2C(=O)N1Cc1ccccc1 (stereo not given) | 1.46 | -0.283 | 0.0347 | 0.708 | -0.279 | -0.625 | -1.32 | -0.69 | 0.525 | 1.77 (inactive)
[N-]=[N+]=NCc1ccccc1C[C@]1(C(=O)O)N=C(c2ccc(OCCCO)cc2)O[C@H]1c1ccccc1 | 1.29 | 1.13 | 0.165 | 0.687 | 0.0944 | 0.87 | 0.0539 | -1.43 | 1.2 | 0.414 (inactive)
COC(=O)C(CC#Cc1ccc2c(c1)[C@]1(C(=O)N2)[C@H](c2ccc(OCCO)cc2)N2[C@H](c3ccccc3)[C@H](c3ccccc3)OC(=O)[C@H]2[C@@H]1C(=O)NC[C@H](O)c1ccccc1)C(=O)OC | 1.06 | 1.23 | 0.751 | 0.849 | 0.966 | 0.387 | -0.816 | 0.346 | 1.16 | -1.67 (inactive)
CN1C(=O)C2C(C1=O)C1C=C(CCCO)C2C(c2cccs2)N1C (stereo not given) | 0.121 | -0.612 | -0.0834 | -0.234 | 0.143 | 0.0096 | 1.15 | -0.76 | -0.1 | -0.39 (inactive)
